# Measurements reported in the antibiotic and cytotoxicity screens of Wong et al. (2023).
# In all, about 39,000 compounds went through this assay and about 3,300 (8.5%) were called active. Shown is part of a subset that was picked to be rich in actives.
# Test system: HepG2
# Assay: cytotoxicity call (relative viability < 0.9)
# Conditions: 10 µM
row,Structure (SMILES),cytotoxicity call
1,COc1ccccc1S(=O)(=O)N(C)C[C@H]1OCc2cn(nn2)CCCC(=O)N([C@@H](C)CO)C[C@@H]1C,inactive
2,CN1CCN(C(=O)C[C@H]2CC[C@H](NC(=O)Cc3ccccn3)[C@@H](CO)O2)CC1,inactive
3,C[C@@H]1CN([C@H](C)CO)C(=O)c2cccc(NC(=O)Nc3ccc(C(F)(F)F)cc3)c2O[C@H]1CN(C)Cc1ccccc1,inactive
4,O=C(NCC[C@H]1CC[C@H](NS(=O)(=O)c2cccc(F)c2)[C@H](CO)O1)C1CC1,inactive
5,C[C@@H]1CN([C@@H](C)CO)C(=O)c2cc(C3=CCCC3)cnc2O[C@H]1CN(C)C(=O)Nc1ccc(C(F)(F)F)cc1,inactive
6,CC[C@H](C(=O)O)N1CCCC1,inactive
7,C[C@]1(C(=O)NCC(F)(F)F)c2ccccc2C(=O)N(Cc2cc(F)cc(C(F)(F)F)c2)[C@H]1c1ccc(CO)cc1,inactive
8,C[C@@H]1CN([C@@H](C)CO)C(=O)c2cc(C#Cc3ccccc3)cnc2O[C@H]1CN(C)S(=O)(=O)c1ccccc1F,active
9,FC(F)(F)c1ccc(CSc2c[nH]c3ccccc23)cc1,inactive
10,C[C@H]1COC(=O)[C@H](Cc2ccc(F)cc2)CC=CC[C@@H](CC(=O)N[C@H](CO)Cc2ccccc2)C(=O)N1,inactive
11,C[C@@H]1CCCCO[C@@H](CN(C)S(C)(=O)=O)[C@H](C)CN([C@H](C)CO)C(=O)c2cc(NS(=O)(=O)c3cn(C)cn3)ccc2O1,inactive
12,C[C@@H]1CN([C@@H](C)CO)C(=O)c2cc(NC(=O)CCC(F)(F)F)ccc2O[C@H]1CN(C)Cc1ccc(Oc2ccccc2)cc1,inactive
13,C[C@@H]1CCCCO[C@@H](CN(C)Cc2ccc(C(F)(F)F)cc2)[C@@H](C)CN([C@H](C)CO)C(=O)c2cc(NS(=O)(=O)c3ccc(Cl)cc3)ccc2O1,active
14,C[C@@H]1CCCCO[C@H](CN(C)C(=O)CCC(F)(F)F)[C@@H](C)CN([C@H](C)CO)C(=O)c2cc(NC(=O)NC3CCCCC3)ccc2O1,inactive
15,COc1ccc(S(=O)(=O)Nc2ccc3c(c2)C(=O)N([C@H](C)CO)C[C@@H](C)[C@@H](CN(C)C(=O)CCC(F)(F)F)OCCCC[C@H](C)O3)cc1,inactive
16,C[C@H](CO)N1C[C@H](C)[C@@H](CN(C)Cc2ccc(C(F)(F)F)cc2)OCCCC[C@H](C)Oc2ccc(NC(=O)NC3CCCCC3)cc2C1=O,active
17,Cc1ccccc1S(=O)(=O)N1C[C@H](O)COC[C@@H]2O[C@H](CC(=O)N3CCC(Cc4ccccc4)CC3)CC[C@H]21,inactive
18,O=C(C[C@@H]1C[C@H]2c3cc(NC(=O)C4CCOCC4)ccc3O[C@H]2[C@@H](CO)O1)NCc1ccc2c(c1)OCO2,inactive
19,CC(C)NC(=O)Nc1ccc2c(c1)C(=O)N([C@H](C)CO)C[C@H](C)[C@@H](CN(C)Cc1ccc(C(F)(F)F)cc1)OCCCC[C@@H](C)O2,inactive
20,C[C@H]1CCCCO[C@@H](CN(C)C)[C@@H](C)CN([C@@H](C)CO)C(=O)c2cc(NC(=O)Nc3ccc(C(F)(F)F)cc3)ccc2O1,active

row,Structure (SMILES),cytotoxicity call
1,OC[C@H]1O[C@H](n2cnc3cncnc32)[C@@H](O)[C@@H]1O,active
2,CCC(C)C(=O)OC1CCC=C2C=CC(C)C(CCC3CC(O)CC(=O)O3)C21 (stereo not given),active
3,CCCNC(=O)C[C@@H]1CC[C@@H]2[C@@H](COc3ccc(NC(=O)c4ccc5c(c4)OCO5)cc3C(=O)N2C)O1,inactive
4,Cc1ccc(S(=O)(=O)Nc2ccc3c(c2)C(=O)N([C@H](C)CO)C[C@H](C)[C@H](CN(C)C(=O)Nc2ccc(F)cc2)OCCCC[C@@H](C)O3)cc1,inactive
5,Cc1noc(C)c1S(=O)(=O)Nc1cccc2c1O[C@@H](CN(C)S(=O)(=O)c1cccs1)[C@@H](C)CN([C@@H](C)CO)C2=O,inactive
6,CC1(C)CC(=O)c2c(C(F)(F)F)nn(-c3ccc(C(N)=O)c(O[C@H]4CC[C@H](N)CC4)c3)c2C1,inactive
7,COc1ccc(CN(C)C[C@@H]2OCCCC[C@H](C)Oc3ccc(NC(=O)Nc4ccc5c(c4)OCO5)cc3C(=O)N([C@H](C)CO)C[C@@H]2C)cc1,inactive
8,CC(C)CC#Cc1ccc2c(c1)O[C@@H](CN(C)S(=O)(=O)c1cccc(F)c1)[C@H](C)CN([C@@H](C)CO)S2(=O)=O,inactive
9,COc1ccc2c3c([nH]c2c1)[C@@H](CO)N(CC1CCOCC1)C[C@]13CCN(CC1)C(=O)C1CCOCC1,inactive
10,COc1cccc(NC(=O)N[C@@H]2C=C[C@@H](CC(=O)N3CCOCC3)O[C@@H]2CO)c1,inactive
11,C[C@H](CO)N1C[C@H](C)[C@H](CN(C)Cc2ccc(Oc3ccccc3)cc2)Oc2ccc(NS(=O)(=O)c3ccc(Cl)cc3)cc2CC1=O,active
12,CCCN(C)C[C@@H]1Oc2cc(C#Cc3ccc(OC)cc3)ccc2S(=O)(=O)N([C@H](C)CO)C[C@@H]1C,inactive
13,C[C@H]1CN([C@@H](C)CO)S(=O)(=O)c2ccc(-c3ccncc3)cc2O[C@H]1CN(C)S(=O)(=O)c1ccccc1F,inactive
14,CNC(C)C1CCC(N)C(OC2C(N)CC(N)C(OC3OCC(C)(O)C(NC)C3O)C2O)O1.O=S(=O)(O)O (stereo not given),active
15,C[C@@H]1CN([C@@H](C)CO)C(=O)c2cc(NC(=O)C3CCCCC3)ccc2O[C@@H](C)CCCCO[C@@H]1CN(C)Cc1ccc(C(F)(F)F)cc1,inactive
16,COc1ccc(CN(C)C[C@H]2OCCCC[C@H](C)Oc3ccc(NC(=O)NC4CCCCC4)cc3C(=O)N([C@@H](C)CO)C[C@@H]2C)cc1,inactive
17,C[C@H](CO)N1C[C@H](C)[C@@H](CN(C)Cc2ccc(-c3ccccc3)cc2)Oc2c(NC(=O)c3ccc(-c4nccs4)cc3)cccc2C1=O,inactive
18,C[C@@H]1CN([C@H](C)CO)C(=O)c2cc(NS(C)(=O)=O)ccc2O[C@@H](C)CCCCO[C@H]1CN(C)C(=O)Nc1ccc(C(F)(F)F)cc1,inactive
19,Nc1ccn([C@@H]2C[C@@H](O)[C@H](CO)O2)c(=O)n1,inactive
20,O=C(C[C@@H]1C[C@H]2c3cc(NS(=O)(=O)c4ccc(F)cc4)ccc3O[C@H]2[C@H](CO)O1)NC1CCCC1,inactive

row,Structure (SMILES),cytotoxicity call
1,O=C(C[C@@H]1CC[C@H]2[C@@H](COC[C@@H](O)CN2C(=O)Nc2ccc(C(F)(F)F)cc2)O1)NCCc1ccncc1,inactive
2,C[C@H]1CN([C@@H](C)CO)C(=O)Cc2cc(N(C)C)ccc2O[C@H]1CN(C)S(=O)(=O)c1ccc(F)cc1,inactive
3,Cc1nc(COP(=O)(O)O)cc2c1[O][Mn][O]c1c(cc(COP(=O)(O)O)nc1C)CN(CC(=O)O)CCN(CC(=O)O)C2,inactive
4,C[C@@H]1CCCCO[C@@H](CN(C)C(=O)Nc2ccccc2)[C@H](C)CN([C@@H](C)CO)C(=O)c2cc(NC(=O)Cc3ccccc3)ccc2O1,inactive
5,CC(C)NC(=O)N(C)C[C@H]1Oc2ccc(NC(=O)c3ccncc3)cc2CC(=O)N([C@H](C)CO)C[C@@H]1C,inactive
6,C=CCOC(=O)[C@@H]1[C@H]2C(=O)O[C@H](c3ccccc3)[C@H](c3ccccc3)N2[C@H](c2ccc(OCCOC(=O)[C@H]3C[C@H]4C(=O)N5CCC[C@H]5C(=O)N4[C@H]3c3cccc(OCCO)c3)cc2)[C@@]12C(=O)Nc1ccc(I)cc12,inactive
7,C[C@@H]1CCCCO[C@@H](CN(C)C(=O)Nc2ccc3c(c2)OCO3)[C@@H](C)CN([C@@H](C)CO)C(=O)c2cc(NC(=O)NC3CCCCC3)ccc2O1,inactive
8,COc1ccc(S(=O)(=O)N(C)C[C@H]2Oc3cc(C#CC4CC4)ccc3S(=O)(=O)N([C@H](C)CO)C[C@@H]2C)cc1,inactive
9,CN(C)c1ccc2nc3ccc(N(C)C)cc3[s+]c2c1.O.[Cl-],active
10,Cc1ccc(S(=O)(=O)Nc2ccc3c(c2)C(=O)N([C@@H](C)CO)C[C@H](C)[C@H](CN(C)C(=O)Nc2c(C)noc2C)OCCCC[C@H](C)O3)cc1,inactive
11,C[C@@H]1CCCCO[C@H](CN(C)C(=O)Nc2ccc(F)cc2)[C@H](C)CN([C@H](C)CO)C(=O)c2cc(NC(=O)Nc3ccc(F)cc3)ccc2O1,inactive
12,C[C@@H]1CN([C@@H](C)CO)C(=O)Cc2cc(NC(=O)NC3CCCCC3)ccc2O[C@H]1CN(C)Cc1ccc(-c2ccccc2)cc1,inactive
13,CCC(C)C1OC2(C=CC1C)CC1CC(CC=C(C)C(OC3CC(OC)C(OC4CC(OC)C(O)C(C)O4)C(C)O3)C(C)C=CC=C3COC4C(OC)C(C)=CC(C(=O)O1)C34O)O2 (stereo not given),active
14,C[C@H](CO)N1C[C@H](C)[C@@H](CN(C)C(=O)C2CCCCC2)OCCCC[C@H](C)Oc2ccc(NC(=O)Nc3cccc4ccccc34)cc2C1=O,inactive
15,CO[C@H]1CN(C)C(=O)c2ccc(NS(C)(=O)=O)cc2OC[C@H](C)N(C(=O)c2ccc3c(c2)OCO3)C[C@H]1C,inactive
16,COc1ccc(NC(=O)Nc2ccc3c(c2)C(=O)N([C@H](C)CO)C[C@H](C)[C@H](CN(C)S(=O)(=O)c2ccc(OC)cc2)OCCCC[C@@H](C)O3)cc1,inactive
17,CCS(=O)(=O)Nc1ccc2c(c1)C(=O)N(C)[C@@H]1CC[C@H](CC(=O)N[C@@H]3CCN(Cc4ccccc4)C3)O[C@H]1CO2,inactive
18,C[C@@H]1CCCCO[C@H](CN(C)Cc2ccncc2)[C@H](C)CN([C@@H](C)CO)C(=O)c2cc(NC(=O)Cc3ccccc3)ccc2O1,inactive
19,C[C@@H]1CCCCO[C@H](CN(C)Cc2ccccc2)[C@H](C)CN([C@H](C)CO)C(=O)c2cc(NC(=O)Nc3ccc(C(F)(F)F)cc3)ccc2O1,active
20,CN1CCN(C(=O)C[C@H]2CC[C@@H]3[C@H](COC[C@@H](O)CN3C(=O)C3CC3)O2)CC1,inactive
